From PubChem
LYPLA2 inh – LYPLA2 inhibitors, primary screen, counter-screen for PME1 inhibitor project, biochemical, fluorescence polarization, FP-Rh probe ABPP | Acyl-protein thioesterase 2 (Homo sapiens), O95372 | recombinant LYPLA2 | inhibition, % at 5.9 µM | hit rate 0.38% among 320,000;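 active = inhibition above the screen-wide mean plus 3 SD, limit set per campaign, cut at about 26% in these data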;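 note: 0% = LYPLA2 with DMSO and 100% = wells lacking LYPLA2 enzyme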
Target sequence (O95372 whole entry, looked up): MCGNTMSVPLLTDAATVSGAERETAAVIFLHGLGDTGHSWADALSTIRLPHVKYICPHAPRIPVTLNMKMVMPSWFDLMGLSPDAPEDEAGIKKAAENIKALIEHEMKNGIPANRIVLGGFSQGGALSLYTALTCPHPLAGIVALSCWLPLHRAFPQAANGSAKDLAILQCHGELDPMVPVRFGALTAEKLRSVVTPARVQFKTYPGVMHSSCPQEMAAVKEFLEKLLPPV
Rin1-Abl PPI inh – inhibitors of Rin1-Abl protein binding, primary screen, biochemical, TR-FRET. hit rate 0.4% among 360,000. inhibition, % at 7.35 µM. Tyrosine-protein kinase ABL1 (Homo sapiens) + Ras and Rab interactor 1 (Homo sapiens), …; in the data active = inhibition above about 5%, passing the limit was not always enough
LYPLA1 counter – LYPLA1 inhibitors, primary screen, counter-screen for PME1 inhibitor project, biochemical, fluorescence polarization, FP-Rh probe ABPP; Acyl-protein thioesterase 1 (Homo sapiens), O75608; recombinant LYPLA1; inhibition, % at 5.9 µM; hit rate 0.16% among 320,000; AID 2174, 2009;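 active = inhibition above the mean of all tested compounds plus 3 SD, set per campaign, cut at about 14% in these data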;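 note: inhibitors block serine hydrolase probe labeling of LYPLA1 so polarization falls; 0% = enzyme with DMSO and 100% = wells lacking LYPLA1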
Target sequence (O75608 whole entry, looked up): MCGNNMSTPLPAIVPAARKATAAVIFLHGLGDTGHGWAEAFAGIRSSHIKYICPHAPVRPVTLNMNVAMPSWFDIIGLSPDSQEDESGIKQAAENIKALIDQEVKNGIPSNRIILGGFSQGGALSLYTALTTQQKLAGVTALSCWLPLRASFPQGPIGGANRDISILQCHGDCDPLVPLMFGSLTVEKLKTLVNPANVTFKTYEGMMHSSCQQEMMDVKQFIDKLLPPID
p97 inhibitor – inhibitors of human p97 ATPase, primary screen, biochemical | inhibition, % at 8 µM | Transitional endoplasmic reticulum ATPase (Homo sapiens), P55072 | recombinant p97 ATPase, Kinase-Glo ATP luminescence, 3 h | hit rate 0.42% among 220,000; in the data active = inhibition above about 15%;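 note: 0% = DMSO vehicle and 100% = wells lacking enzyme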
PREPL inhibitor – PREPL enzyme inhibitors, primary screen, biochemical, fluorescence polarization; Prolyl endopeptidase-like (Homo sapiens), Q4J6C6; recombinant PREPL, fluorescence polarization activity-based probe; inhibition, % at 5.96 µM; hit rate 0.68% among 320,000; in the data active = inhibition above about 43%;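 note: 0% = enzyme with DMSO and 100% = wells lacking enzyme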
Hck Nef HTS – inhibitors of Nef-activated human Hck kinase, primary screen, biochemical, Z-Lyte FRET, 384-well, Hck-YEEI. Tyrosine-protein kinase HCK (Homo sapiens), P08631. Recombinant Hck-YEEI plus Nef, Z-Lyte FRET kinase assay. hit rate 0.68% among 220,000. AID 463187, 2010. inhibition, % at 20 µM;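 active = Hck-Nef kinase inhibition above about 50%, limit read from the data; inactive = inhibition below that limit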;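 note: 0% = DMSO with Hck plus Nef and 100% = Hck alone without Nef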
* = called active by the depositor; . = no result shown; + = active, no number. Shown are actives, neighbours in structure and some others; about 1.7% of the full set was active somewhere.

SMILES | LYPLA2 inh | Rin1-Abl PPI inh | LYPLA1 counter | p97 inhibitor | PREPL inhibitor | Hck Nef HTS
N=c1c(C(=O)NC2CCCC2)cc2c(=O)n3ccccc3nc2n1C1CCCC1 | 0.2 | -7.8 | -0.8 | 2.8 | 9.2 | 122.1*
CCC(CO)Oc1cc(NCc2ccncc2)c2ncn(C(C)C)c2c1 (stereo not given) | . | 2.9 | . | . | 2.6 | .
Brc1cccc(CNc2nc3ccccc3n2CCN2CCCCC2)c1 | 1.1 | -0.5 | 2.4 | -1.6 | 51.7* | -5.0
CN1CCN(c2nc(-c3cccnc3)nc3ccccc23)CC1 | -3.1 | -1.1 | 0.1 | 3.7 | 3.2 | 1.5
O=C(COC(=O)CCN1C(=O)/C(=C\C=C\c2ccccc2)SC1=S)Nc1cc(F)ccc1F | -12.9 | 4.0 | -8.2 | 1.4 | 6.4 | 126.4*
Cc1c(C)n(Cc2ccc(Cl)cc2)c2ccc(C(=O)NCCN3CCOCC3)cc12 | 11.6 | 0.6 | -0.9 | . | 20.6 | .
Cc1cccc(NC(=O)CN2C(=O)COc3ccc(Cl)cc32)c1 | 40.0* | 0.5 | -1.9 | . | -0.3 | .
CCCCN1C(=O)C(=O)N(CC(=O)Nc2sc(C)c(C)c2C(=O)OC)C1=O | 0.3 | 2.4 | -1.8 | . | 14.6 | .
CCc1nn2c(=O)cc(COc3ccc(/C=C4\C(=N)N5N=C(C)SC5=NC4=O)cc3)nc2s1 | 7.0 | 0.8 | 4.6 | 0.5 | 4.4 | 75.3*
Cc1ccc(S(=O)(=O)N(CC(=O)Nc2ccc(C)cc2C)C(=O)N2CCN(C)CC2)cc1 | 8.6 | 3.8 | -2.7 | . | 9.2 | .
COC(=O)CCC(=O)OC1(C)C(=O)C2=CN(CCCCO)C(c3ccc(OC)cc3)=CC2=C(Br)C1=O (stereo not given) | 3.0 | . | 2.2 | . | 55.3* | .
CCCC1CCC(C(=O)Nn2c(C)nc3ccccc3c2=O)CC1 (stereo not given) | 3.2 | -4.7 | -1.0 | -0.8 | -32.0 | 1.5
Cc1cc(C)n2nc(SC(C)C(=O)N(C)C3CCCCC3)nc2n1 (stereo not given) | . | 1.2 | . | . | 18.3 | .
COc1ccccc1C1c2ccc3ccccc3c2Oc2ncn(CCN(C)C)c(=N)c21 (stereo not given) | 0.5 | -1.2 | -3.3 | . | -15.7 | .
CN(C)c1ccc(/C=C2/C(=O)N(c3ccc([N+](=O)[O-])cc3)N=C2N2CCOCC2)cc1 | . | . | . | 31.5* | . | -0.2
C#CCOCCOCCOCCNc1nc(N2CCN(C(=O)CCCCCCCCCCNC(=O)[C@H](CCCCN)n3cc(C[C@@H](C)CC)nn3)CC2)nc(N2CCN(C(=O)CCCCCCCCCCNC(=O)[C@@H]([C@H](C)O)n3cc(C)nn3)CC2)n1 | -5.6 | 4.6 | -5.2 | . | 35.1 | .
O=C(NCc1ccccc1)C(c1ccccc1)N(C(=O)c1csnn1)c1ccccc1 (stereo not given) | 5.8 | 1.9 | 4.5 | . | 5.9 | .
Cc1[nH][nH]c(=O)c1C(c1ccc(-c2ccc(Cl)cc2Cl)o1)c1c(C)[nH][nH]c1=O | . | . | . | 20.2* | . | 3.5
Cc1ccccc1CC(=O)Nc1cccc(S(=O)(=O)N2CCCC2)c1 | 4.7 | -0.3 | 0.3 | . | 16.1 | .
Cc1cccn2c(=O)c3cc(C(=O)NC(C)c4ccccc4)c(=N)n(CCCn4ccnc4)c3nc12 (stereo not given) | -9.8 | -5.6 | -5.0 | 4.8 | 21.5 | +
O=c1[nH]c(Cc2cccs2)nc2scc(-c3ccc(Cl)cc3)c12 | 4.1 | 0.2 | 0.4 | 4.8 | 55.1* | -2.6
O=Cc1cn(-c2ccccc2)nc1-c1cc2cc(O)ccc2oc1=O | 5.6 | -4.6 | 4.1 | 5.8 | 15.0 | 52.4*
CCN1/C(=C/C=C/c2oc3ccc4ccccc4c3[n+]2CC)Oc2ccc3ccccc3c21 | -33.2 | . | 57.7* | 3.7 | -61.7 | -15.3
CC(=O)c1ccc(NC2=C(N3CCOCC3)C(=O)c3ccccc3C2=O)cc1 | 0.7 | 5.0 | -2.1 | 2.7 | 14.6 | 1.1
COc1cc(/C=N/NC(=O)c2cc(-c3ccccc3Cl)nc3ccccc23)cc(OC)c1O | 2.8 | 0.4 | -9.6 | . | 9.9 | .
Nc1c(C(=O)N/N=C/c2cccnc2)oc2nc(-c3ccccc3)cc(-c3ccco3)c12 | -5.0 | -1.8 | 3.5 | 14.6* | -3.3 | -25.4
